Measured values published in paper PMC7819943, “Rice protein-binding microarrays: a tool to detect cis-acting elements near promoter regions in rice”.
Whole data set: some 35,000 sequences, median “fluorescence intensity (a.u.)” near 10,000, cut for the highest 2% near 52,000. The full list was thinned out, with the highest values kept by preference.

Biological target: T1, OsWOX13 (Oryza sativa, UniProt Q5QMM3 1-267)
T1 sequence: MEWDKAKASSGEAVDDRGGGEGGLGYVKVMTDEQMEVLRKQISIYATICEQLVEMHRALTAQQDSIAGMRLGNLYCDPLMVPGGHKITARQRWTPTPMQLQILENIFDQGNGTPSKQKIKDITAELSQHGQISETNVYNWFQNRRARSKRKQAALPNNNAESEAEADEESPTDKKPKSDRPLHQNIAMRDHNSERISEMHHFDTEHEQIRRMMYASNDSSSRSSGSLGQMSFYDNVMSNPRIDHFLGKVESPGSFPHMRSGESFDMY
Test: protein-binding microarray (RPBM); PBS, 2% BSA, 51.3 ng/ul salmon testes DNA, 50 uM zinc acetate, 200 nM TF, 25 C, 1 h; high values mean tight binding
Conditions: protein: recombinant; tags: N-terminal polyhistidine and DsRed monomer fusion (pET32a); label: CyDye5-dUTP incorporated in the synthesized complementary strand; 3' TTTTT single-stranded linker to array surface; dsDNA, one strand shown
Outline: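 The binding signal for each feature is its fluorescence intensity in arbitrary units. An Axon 4000B scanner was used to read a custom Agilent array that had been made double-stranded with Cy5-dUTP primer extension, blocked with 2% BSA, incubated at 25 °C for 1 h with 200 nM protein in PBS, 2% BSA, salmon testes DNA and 50 µM zinc acetate, and washed. The protein was an N-terminal polyhistidine–DsRed transcription factor fusion from E. coli BL21-CodonPlus, purified on Ni–NTA.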

Sequence | binding signal
AGATTAGATTTAGATTAGTCCTATGTGTCTCTTGCCGGGTCGGAGTCACCTAGTGCAG | 19100 fluorescence intensity (a.u.)
TCCTAATTGTACAATTAATTAAATTAAGTACAGTCCTATGCGGAGTCACCTAGTGCAG | 53000 fluorescence intensity (a.u.)
AATGTCTGCAATTAATCAATCTGTTAATCTGTTATTAGTACGGAGTCACCTAGTGCAG | 21900 fluorescence intensity (a.u.)
AAAATTGAAATTTTCAACATTAAATTTGGATTAGATTTTGCGGAGTCACCTAGTGCAG | 19200 fluorescence intensity (a.u.)
ACGCCATGATTTGACAATGTGATGCTACAGTAAACATTTGCGGAGTCACCTAGTGCAG | 23300 fluorescence intensity (a.u.)
CAGTGTGATTGACTGTTGAGGCGGAGTCGGAGCTGCTTGTCGGAGTCACCTAGTGCAG | 50900 fluorescence intensity (a.u.)
AACTTGCATACCAGTGGAATTCTTCAGGCTGGTCATGGAGCGGAGTCACCTAGTGCAG | 65500 fluorescence intensity (a.u.)
CCAATTGGAATGCATTGTCTATTTGTTGTCTAGATCTCTCCGGAGTCACCTAGTGCAG | 3760 fluorescence intensity (a.u.)
TGGATTTTAAATTAAGTAAATTGCACCAGCGGTCCTTAAACGGAGTCACCTAGTGCAG | 6480 fluorescence intensity (a.u.)
CTTAATTACTATTCCCTCCGTCATACAATATAAGAGATTTCGGAGTCACCTAGTGCAG | 22500 fluorescence intensity (a.u.)
TGATTAATTAGCGAGAGTAATTAATTAATTATAGCCTGCGCGGAGTCACCTAGTGCAG | 61600 fluorescence intensity (a.u.)
GAATGATTGTGGATGATGAAATAAATACTGCTCTTGTCAGCGGAGTCACCTAGTGCAG | 33400 fluorescence intensity (a.u.)
ATTAGTTGGATTGATTCAAACAAAGAGGTGATAATAATTGCGGAGTCACCTAGTGCAG | 11900 fluorescence intensity (a.u.)
GAAAATGACCAAATTATGAAAACATCCAGGCAATGGATCTCGGAGTCACCTAGTGCAG | 3240 fluorescence intensity (a.u.)
TATGCAGTTTTACAATAATTTAATTAAAGTACAGTTTTGTCGGAGTCACCTAGTGCAG | 5420 fluorescence intensity (a.u.)
AGCCTAATTAATTCGTCATTAGCATATGTGGGTTATTATACGGAGTCACCTAGTGCAG | 27800 fluorescence intensity (a.u.)
ATGTCATTTTAAAGTTTAATTAATTAGATAATTACCTTCTCGGAGTCACCTAGTGCAG | 17500 fluorescence intensity (a.u.)
AGCAGCATAAATGCAATTAAATTTGTAGCAATCGAACATGCGGAGTCACCTAGTGCAG | 4680 fluorescence intensity (a.u.)
TCAATTGATTATTACTGCCGCTTACTGTCTCCTCTACTGCCGGAGTCACCTAGTGCAG | 53300 fluorescence intensity (a.u.)
GTTAACTGAATATTATATCGAAGAAAACTTGCATTTCAGACGGAGTCACCTAGTGCAG | 7980 fluorescence intensity (a.u.)
ATGATTGGAGTCAAATTGAACTTGTACTGATGTGGAGGAGCGGAGTCACCTAGTGCAG | 53400 fluorescence intensity (a.u.)

Sequence | binding signal
GTGCTGTGATTGGCCGCGCGGGATTTCCTGGGCGGGCGGGCGGAGTCACCTAGTGCAG | 22600 fluorescence intensity (a.u.)
AATATATTGACATTGATATCTTATAAAGAGCCTATAGATACGGAGTCACCTAGTGCAG | 5820 fluorescence intensity (a.u.)
GTGATGATGAATTAATTGCTGAATGGCGAATGCAGTGCAGCGGAGTCACCTAGTGCAG | 58900 fluorescence intensity (a.u.)
GATCTAATTTGAAATGTGATAAATTGTTTTCAATAAATGGCGGAGTCACCTAGTGCAG | 27700 fluorescence intensity (a.u.)
CCACTAACAGTCTAACAACATGATAAGGCCTCCGCAACCACGGAGTCACCTAGTGCAG | 3920 fluorescence intensity (a.u.)
TTTAATTGTATTAACACTCGTGAGAATGATACATGAGATCCGGAGTCACCTAGTGCAG | 29000 fluorescence intensity (a.u.)
ACTCAATCTTATTAACTTAAATTGAACTTGAACAAGAGAACGGAGTCACCTAGTGCAG | 22000 fluorescence intensity (a.u.)
TGCTAATGGCGGCCATAGATTTGTACAAGTATCAGCTGAGCGGAGTCACCTAGTGCAG | 4480 fluorescence intensity (a.u.)
GTCCTACATATGCTAAATTGGCAATATGTAAAGATTTACTCGGAGTCACCTAGTGCAG | 4980 fluorescence intensity (a.u.)
CCCATGTAGATTGGGCCTGCTTAGTGAAGTCTCACGTAGCCGGAGTCACCTAGTGCAG | 5240 fluorescence intensity (a.u.)
ATCCATGTAAATTAACTCATCCAATGTGACAGCACGACGCCGGAGTCACCTAGTGCAG | 8800 fluorescence intensity (a.u.)
CTGCTTAATTACTTCAGCCTTTACACATCAGCATATCATACGGAGTCACCTAGTGCAG | 8250 fluorescence intensity (a.u.)
ACAAATTGCCAACTCATGAAAGTGATCGATGATGGGCTTACGGAGTCACCTAGTGCAG | 15700 fluorescence intensity (a.u.)
GAGTTTAATTAATTAATTTCTTAAAATTGATGTCATCACACGGAGTCACCTAGTGCAG | 54800 fluorescence intensity (a.u.)
TGCAGTGATAATTTAGGATTATTTAAGATTTGCACAGTGGCGGAGTCACCTAGTGCAG | 12500 fluorescence intensity (a.u.)
ATTGATTTGATGAAACTAATTTAATATTATAAATATTATTCGGAGTCACCTAGTGCAG | 26000 fluorescence intensity (a.u.)
CACCAATTTGATTGTTTTATTATTTTAAATCTTCAGTACTCGGAGTCACCTAGTGCAG | 14200 fluorescence intensity (a.u.)
TAATTAATTAATTGATTGATTGATTTGAAACTGATTAATTCGGAGTCACCTAGTGCAG | 56200 fluorescence intensity (a.u.)
ATTTAACGTCATTTATAAACATATACTAGATACTAGTAATCGGAGTCACCTAGTGCAG | 3890 fluorescence intensity (a.u.)
AATAACTAATTGTACATATTACGACTAATTTGCGAGATGACGGAGTCACCTAGTGCAG | 35000 fluorescence intensity (a.u.)
AGATGGGAATCATTATCAATCTATCATCCTAAATATAAACCGGAGTCACCTAGTGCAG | 4070 fluorescence intensity (a.u.)
